Results from PubChem BioAssay AID372 (MTDP, 2006).
The campaign covered roughly 100,000 compounds. About 770 (0.77%) were called active. Rule as the data show it: active = inhibition above about 50%; inactive = the rest. For the sample, actives were picked, then their nearest neighbours and some compounds at random.

molecular target: Gag-Pol polyprotein (Human immunodeficiency virus type 1 group M subtype B (isolate HXB2)) (UniProt P04585); assay: RNase H inhibition, HIV 1 Gag Pol polyprotein, FRET biochemical assay, screening (AID 372); conditions: HIV-1 RT RNase H, FRET RNA/DNA substrate fluorescence; at 10 µM; active compounds read high

Row | Structure (SMILES) | inhibition
1 | O=C1/C(=C/c2cccc(O)c2)SC(=S)N1c1ccc(O)cc1 | 26% (inactive)
2 | Cc1ccc(N2C(=O)CC(Sc3ccccc3C(=O)O)C2=O)c([N+](=O)[O-])c1 (stereo not drawn) | 0% (inactive)
3 | Cc1cc(/C=N/NC(N)=S)c(C)n1-c1cccc([N+](=O)[O-])c1 | 52% (active)
4 | Cc1ccc(OCCOC(=O)Nc2ccc(Cl)c(Cl)c2)cc1 | 46% (inactive)
5 | COc1ccc(/C=C/C(=O)Nc2ncc(Cc3ccccc3Cl)s2)cc1 | 54% (active)
6 | N#C/C(=C/c1ccc(O)cc1)C(=O)Nc1ccc(O)cc1 | 8% (inactive)
7 | O=[N+]([O-])c1ccc(NCCCNS(=O)(=O)c2ccc(Cl)cc2)cc1 | 8% (inactive)
8 | CCOC(=O)C1=C(C)N=c2s/c(=C/c3ccc(-c4ccc(C)c([N+](=O)[O-])c4)o3)c(=O)n2C1c1ccc(N(C)C)cc1 (stereo not drawn) | 43% (inactive)
9 | CC1(C)OC(=O)C(=Cc2ccc(I)o2)C(=O)O1 | 53% (active)
10 | CCc1ccc(-n2nc(C)c3c(C)cc(=O)oc32)cc1 | 7% (inactive)
11 | COc1cc(NC(=S)NC(=O)c2cccc(F)c2)ccc1NC(=O)c1cc2ccccc2o1 | 58% (active)
12 | O=[N+]([O-])c1cc([N+](=O)[O-])c(N2CCN(c3ccccc3Cl)CC2)cc1Nc1ccc(Br)cc1 | 5% (inactive)
13 | O=C(Nc1ccccc1-c1ccccc1)c1ccc2c(c1)C(=O)N(c1ccccc1-c1ccccc1)C2=O | 17% (inactive)
14 | N#CC(C#N)=Cc1cn(-c2ccccc2)nc1-c1cc2ccccc2oc1=O | 56% (active)
15 | COc1cc(C=O)ccc1OCCOc1cccc(Oc2ccccc2)c1 | 21% (inactive)
16 | CCc1nnc(NC(=O)Nc2ccc(Cl)cc2)s1 | 10% (inactive)
17 | O=[N+]([O-])c1ccc(-c2ccc(/C=N/n3cnnc3)o2)c(Br)c1 | 12% (inactive)
18 | Cc1ccc(C)n1-c1ccccc1C(=O)O | 15% (inactive)
19 | Cc1cc2nc(-c3ccc(Cl)c(NC(=O)c4cc([N+](=O)[O-])ccc4Cl)c3)oc2cc1C | 8% (inactive)
20 | CCc1ccccc1NC(=O)CSCc1ccccc1Cl | 20% (inactive)
21 | CCOc1ccc(NC(=O)c2c(N)sc(-c3ccccc3)c2C)cc1 | 23% (inactive)

Row | Structure (SMILES) | inhibition
22 | COc1ccccc1NC(=O)CCN1C(=O)/C(=C/c2ccc(C)cc2)SC1=S | 11% (inactive)
23 | COc1ccc(-c2ccccc2)cc1NCc1c2ccccc2cc2ccccc12 | 2% (inactive)
24 | S=C(NCCc1c[nH]c2ccccc12)Nc1ccc(Cl)c(Cl)c1 | 49% (inactive)
25 | O=C(CCc1ccccc1)Nc1sc2c(c1C(=O)O)CCCC2 | 4% (inactive)
26 | CCOC(=O)c1cnn2c(C(F)(F)F)c3c(nc12)-c1ccccc1CC3 | 7% (inactive)
27 | COc1ccc(N2C(=O)/C(=C/c3ccc(-c4ccc([N+](=O)[O-])c(C)c4)o3)SC2=S)cc1 | 64% (active)
28 | COC(=N)/C(C#N)=C/c1c(O)n(-c2c(Cl)cccc2Cl)c2ccccc12 | 1% (inactive)
29 | NC(=O)N=Nc1c(O)[nH]c2ccc(I)cc12 | 5% (inactive)
30 | Fc1ccc(Br)cc1SCCc1ccccn1 | 0% (inactive)
31 | COc1ccc(CN2C(=O)NC(=O)/C(=C\C=C\c3ccccc3)C2=O)cc1 | 10% (inactive)
32 | COc1ccc(OCCOc2cccc(/C=C3\SC(=S)NC3=O)c2)cc1 | 18% (inactive)
33 | CCC(=O)Nc1ccc(NC(=S)NC(=O)c2cccc(F)c2)cc1 | 11% (inactive)
34 | Cc1ccc(-n2nc3cc(C)c(NC(=O)c4ccc(Cl)cc4Cl)cc3n2)cc1 | 1% (inactive)
35 | O=C(Nc1ccc(-c2nc3ccccc3o2)c(O)c1)c1ccc(-c2cccc(Cl)c2)o1 | 10% (inactive)
36 | O=C(Cc1ccccc1)Nc1ccc2nn(-c3ccc(Cl)cc3)nc2c1 | 37% (inactive)
37 | O=C(CSCc1cccc(Br)c1)N=Nc1c(O)[nH]c2ccccc12 | 16% (inactive)
38 | O=C1NN(c2ccc(Cl)c(Cl)c2)C(=O)/C1=C/c1ccc(O)c(O)c1 | 49% (inactive)
39 | O=C(NC(=S)Nc1ccc2oc(-c3ccc(Cl)cc3Cl)nc2c1)c1ccc(F)cc1 | 17% (inactive)
40 | O=C(Nc1ccc(Nc2ccccc2)cc1)c1cccc2ccccc12 | 50% (active)
41 | COC(=O)C1=C(C(=O)OC)SC2(S1)C(c1ccccc1)=CSC(C(=O)OC)=C2C(=O)OC | 54% (active)
42 | COc1cccc(N=Cc2c(O)ccc3ccccc23)c1 | 13% (inactive)

Row | Structure (SMILES) | inhibition
43 | CS(=O)(=O)N1CCN(Cc2ccccc2Cl)CC1 | 0% (inactive)
44 | COc1ccc(/C(N)=N/OC(=O)/C=C/c2ccccc2)cc1 | 15% (inactive)
45 | O=C1OC(c2ccccc2)=C/C1=C/c1ccc([N+](=O)[O-])cc1 | 2% (inactive)
46 | CCc1ccc(C2Nc3ccc4ccccc4c3C3=C2C(=O)CC(C)(C)C3)cc1 (stereo not drawn) | 19% (inactive)
47 | Cc1ccc(N2C(=O)NC(=O)/C(=C/c3cn(CC(=O)Nc4ccccc4)c4ccccc34)C2=O)cc1 | 43% (inactive)
48 | CC(C)c1ccccc1OCCCN1CCCCC1 | 56% (active)
49 | CCOC(=O)C1=C(c2ccccc2)S/C(=C2/C(=S)C(C)(C)N(C(C)=O)c3ccc(C)cc32)S1 | 24% (inactive)
50 | CN1C(=O)NC(=O)/C(=C/c2ccc(-c3cc([N+](=O)[O-])ccc3Cl)o2)C1=O | 20% (inactive)
51 | COc1ccc(C2CC(C(F)(F)F)n3nc(C(=O)Nc4cc(OC)c(Cl)cc4OC)c(Cl)c3N2)cc1 (stereo not drawn) | 14% (inactive)
52 | O=C(Cn1cc(/C=C2/C(=O)NC(=S)N(c3ccccc3)C2=O)c2ccccc21)Nc1ccccc1 | 53% (active)
53 | Oc1ccc(-c2nc(-c3ccccc3)c(-c3cccs3)[nH]2)cc1O | 63% (active)
54 | CCC1CCc2c(sc(NC(=O)c3cc([N+](=O)[O-])ccc3Cl)c2C(N)=O)C1 (stereo not drawn) | 14% (inactive)
55 | S=C(NCCc1ccccn1)Nc1ccc(Cl)c(Cl)c1 | 59% (active)
56 | COc1cccc(-c2nc(-c3cccc([N+](=O)[O-])c3)no2)c1 | 5% (inactive)
57 | O=C1NC(=S)S/C1=C\c1cn(Cc2ccc(Cl)cc2)c2ccccc12 | 31% (inactive)
58 | COC(=O)C1=C(C)NC(=O)/C1=C\c1ccccc1 | 8% (inactive)
59 | CCCCC(O)(CCCC)c1ccccc1O | 3% (inactive)
60 | CCCOc1ccc(/C=C/C(=O)Nc2ccc(S(=O)(=O)Nc3ncccn3)cc2)cc1OC | 61% (active)
61 | COc1ccc(C(=O)N/C(=C\c2ccc(-c3cccc([N+](=O)[O-])c3)o2)C(=O)NCc2ccncc2)cc1 | 0% (inactive)
62 | COc1cc(C(=O)NC(=S)Nc2cccc(-c3nc4ncccc4o3)c2C)cc(OC)c1OC | 17% (inactive)
63 | COc1cccc2cc(-c3csc(Nc4ccccc4C)n3)c(=O)oc12 | 20% (inactive)
